According to publication PMC7819943, “Rice protein-binding microarrays: a tool to detect cis-acting elements near promoter regions in rice”:
In all, about 68,000 sequences were measured (“fluorescence intensity (a.u.)”: median about 9,100, highest 2% from about 16,000 on). What follows is part of a selection rich in the highest values, with near analogues and random picks from the rest.

Target: OsWRKY34 (Oryza sativa, UniProt Q0JBA9 1-250)
Assay: protein-binding microarray (RPBM); PBS, 2% BSA, 51.3 ng/ul salmon testes DNA, 50 uM zinc acetate, 200 nM TF, 25 C, 1 h; high values mean tight binding
Details: protein: recombinant; tags: N-terminal polyhistidine and DsRed monomer fusion (pET32a); label: CyDye5-dUTP incorporated in the synthesized complementary strand; 3' TTTTT single-stranded linker to array surface; dsDNA, one strand shown
Method in brief: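 A custom Agilent array was converted to double-stranded form by primer extension with Cy5-dUTP and blocked with 2% BSA. Protein at 200 nM in PBS with 2% BSA, salmon testes DNA and 50 µM zinc acetate was applied for 1 h at 25 °C, followed by washing. The proteins were polyhistidine–DsRed N-terminal fusions of transcription factors, expressed in E. coli BL21-CodonPlus and Ni–NTA-purified. The binding signal is per-feature fluorescence intensity (arbitrary units) from an Axon 4000B scanner.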

Sequence of OsWRKY34 (Q0JBA9 entry or part of it): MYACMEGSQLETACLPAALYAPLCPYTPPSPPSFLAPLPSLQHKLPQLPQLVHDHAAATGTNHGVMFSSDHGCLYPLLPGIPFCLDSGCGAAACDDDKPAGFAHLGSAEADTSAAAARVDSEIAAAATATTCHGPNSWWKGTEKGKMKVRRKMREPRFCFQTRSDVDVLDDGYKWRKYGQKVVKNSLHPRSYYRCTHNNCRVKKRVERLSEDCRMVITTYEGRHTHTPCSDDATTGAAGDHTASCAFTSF

Sequence	binding signal
TTCTTGCTAGTTCTTGTAGTATCTGGTTCTTGCTAGTTCTCGGAGTCACCTAGTGCAG	10800 fluorescence intensity (a.u.)
GGGGAGGCGAGGCGGCGAGGTTATAAAAACGGTGGGGTGGCGGAGTCACCTAGTGCAG	12200 fluorescence intensity (a.u.)
ACCCGCCGTCGCTCTCCAACGCGCTCGTCGCGGCGTTCAACGGAGTCACCTAGTGCAG	8970 fluorescence intensity (a.u.)
CGTTTTCTTTTTTCTTCCTCGCTTTCTCTCTCTCTCTCTCCGGAGTCACCTAGTGCAG	11600 fluorescence intensity (a.u.)
CATATGCACTAACAAAACCGAGTAGGAGGGTGGGTATTTGCGGAGTCACCTAGTGCAG	8580 fluorescence intensity (a.u.)
GTCCCATCACCTTATTTCTCATTTTGATTTACTTTTATCTCGGAGTCACCTAGTGCAG	9330 fluorescence intensity (a.u.)
GCTAGGTCAACTTTGCTCTCAGCTCTCGCTCCCGATGCCACGGAGTCACCTAGTGCAG	9760 fluorescence intensity (a.u.)
TAATATTAATAAATAAAAAACCAGCGGTCGAACCGTTGACCGGAGTCACCTAGTGCAG	13000 fluorescence intensity (a.u.)
TAGTCAAACGTTGAAAAAAAAAGTCAACGGCGTCACACATCGGAGTCACCTAGTGCAG	20900 fluorescence intensity (a.u.)
ACCTTTTATGGTGGGGTAGGAGTAGGTGACGGTGGAGATTCGGAGTCACCTAGTGCAG	19000 fluorescence intensity (a.u.)
CCATTAGTAAGTTCTCTCGTGGCCCAATACTCTCTTGATGCGGAGTCACCTAGTGCAG	8840 fluorescence intensity (a.u.)
TAAATATTTGACACCGTTGACTTTTTACACATATTTGACCCGGAGTCACCTAGTGCAG	35100 fluorescence intensity (a.u.)
CCGGTGGGGTGGGGAATTCGGCGGAGGAAGACGACGACGACGGAGTCACCTAGTGCAG	9250 fluorescence intensity (a.u.)
TGTTTTTCCTGTGTTTTGCAATCCTCTGTTTTACACTTACCGGAGTCACCTAGTGCAG	13000 fluorescence intensity (a.u.)
ATGGCTCGGTGGTGCACTATTTTTTTTTTAACTTAATTTGCGGAGTCACCTAGTGCAG	12100 fluorescence intensity (a.u.)
CCCACTAACTTATGGCTTTTCCCATCCGTGCTATATCCCTCGGAGTCACCTAGTGCAG	9270 fluorescence intensity (a.u.)
TTAGCACATGTTTGACCGTTCGTCTTATTCAAAAACTTTTCGGAGTCACCTAGTGCAG	12600 fluorescence intensity (a.u.)
GGGTAGGAGGAGGTAATTGAGAGGTAATTCCTCCTTTAATCGGAGTCACCTAGTGCAG	9220 fluorescence intensity (a.u.)
GTGGGCAGATTTAGTTTTAATGGGTGTGGGTACGGAGAGTCGGAGTCACCTAGTGCAG	8900 fluorescence intensity (a.u.)
AGGAGGTGGTATTATTTTTTTTTTGGTAGAGAGGGGAGGGCGGAGTCACCTAGTGCAG	16500 fluorescence intensity (a.u.)
ACTTGGTTCTTGCTCATCATCTTTCGCTTGCTCGTCAGCTCGGAGTCACCTAGTGCAG	8360 fluorescence intensity (a.u.)

Sequence	binding signal
GGGGAGGCGGGTGGGGTTGAGGAGGTCGGTGGCCTCGGCGCGGAGTCACCTAGTGCAG	12300 fluorescence intensity (a.u.)
GGGGTGGGGTTGGCGGCGACGCGGGCGAGGCCGAGGAGGACGGAGTCACCTAGTGCAG	13400 fluorescence intensity (a.u.)
AGGGGTGCTAATTGAGCCTATTTCGGGTGGGGCTCACTGACGGAGTCACCTAGTGCAG	15300 fluorescence intensity (a.u.)
GCACCCACAGTTCCATGAGACACATAGAAGTTTTACACAACGGAGTCACCTAGTGCAG	10600 fluorescence intensity (a.u.)
CGCCATCACTGCCAAGCTCGCCGGCTACATCGCCCGCGCCCGGAGTCACCTAGTGCAG	8040 fluorescence intensity (a.u.)
GCCAACCGCATGCCGTCCCCGATGCCGCCCGCCGTCAACCCGGAGTCACCTAGTGCAG	8290 fluorescence intensity (a.u.)
CTAGAAGGTGACTTTTCCAACTCAACTCTCGTTTTTTCACCGGAGTCACCTAGTGCAG	11500 fluorescence intensity (a.u.)
GGGGAGGAATTATGGACTATTTGGATGGGCTTTTTTTACTCGGAGTCACCTAGTGCAG	8030 fluorescence intensity (a.u.)
GTCTACTATCCTCTTTCATTGTCTTTTTGTTGGTTGGTTTCGGAGTCACCTAGTGCAG	17600 fluorescence intensity (a.u.)
CGTCACTTTTTTTTCTCCCCTATTTCTTTTCTCCTTTTCTCGGAGTCACCTAGTGCAG	10900 fluorescence intensity (a.u.)
AAAATTCCTAAAACTACTTGCTACTATTCTCTCTCCAACTCGGAGTCACCTAGTGCAG	8240 fluorescence intensity (a.u.)
TTTCCTTTACTTTGGTGGTTCTTTTTTTTTTCTTTGTTTCCGGAGTCACCTAGTGCAG	11400 fluorescence intensity (a.u.)
TTAGATGTGGCCAGTTTTGATTTCTAGCTTATAGGATCGTCGGAGTCACCTAGTGCAG	9000 fluorescence intensity (a.u.)
GGTTTGGGGTGGTTTATTGTACAATAAAGATAAAGTTACCCGGAGTCACCTAGTGCAG	19000 fluorescence intensity (a.u.)
ATCCGTTTTATATTATAAATCATTTGACTTTTTCTATTAGCGGAGTCACCTAGTGCAG	8510 fluorescence intensity (a.u.)
GATTTTGACTTTTTACTTGCACTGTTTGACCATTCATATTCGGAGTCACCTAGTGCAG	16300 fluorescence intensity (a.u.)
AAGTACTCCCTCCGTATTTTAATGTATGACGCCGTTGACTCGGAGTCACCTAGTGCAG	9690 fluorescence intensity (a.u.)
AGCCACCACAGCCATCGCCCGTTCTTCCCGCCGGCCTATCCGGAGTCACCTAGTGCAG	9990 fluorescence intensity (a.u.)
CGGCGGCGGCGGCGGCGGCGGCGGAGGTGGTGTGGGTGGGCGGAGTCACCTAGTGCAG	8220 fluorescence intensity (a.u.)
CTCCTCTCTCTCTCAGCTCACCACACCTCGAGTCGCCGCCCGGAGTCACCTAGTGCAG	8180 fluorescence intensity (a.u.)
GTCCTGCTGCTTCCGCCGCCGCCACCGTCCTGCTGCTTCCCGGAGTCACCTAGTGCAG	9500 fluorescence intensity (a.u.)

Sequence	binding signal
CTGCTGCATCTGCACTGCATGGCCATGCCCACACACTTGGCGGAGTCACCTAGTGCAG	8050 fluorescence intensity (a.u.)
TCTTTCTCTCTCTTGCTGCCGTTGAGGGATTTGGGGTGAACGGAGTCACCTAGTGCAG	10000 fluorescence intensity (a.u.)
GGTGAAGCTCTGCGCTGACACGTTGATGCAGCGGAGCACGCGGAGTCACCTAGTGCAG	18900 fluorescence intensity (a.u.)
GGGAGGGGTGGCTCGGCGGCGGTGCGGGGTGGCGGTGCTCCGGAGTCACCTAGTGCAG	18700 fluorescence intensity (a.u.)
GGAGGGCGGGCTGTTATATTCTTCACACCTTGCATGTAAGCGGAGTCACCTAGTGCAG	18700 fluorescence intensity (a.u.)
TTTTTGTTTCTATTGGAGGTTGTCATGTTTATCTACCTTTCGGAGTCACCTAGTGCAG	9650 fluorescence intensity (a.u.)
TCGGGGCGGGTCTGGGAGGGCTTGCGCTTGACACGGACGACGGAGTCACCTAGTGCAG	17200 fluorescence intensity (a.u.)
GCTTCGGCCCAACAACATTCCACTCGGCCCAACAACCACCCGGAGTCACCTAGTGCAG	9750 fluorescence intensity (a.u.)
TCTCTCTTTCTTTCTATTTTTCTTTTCAGTCAGGTTAGTACGGAGTCACCTAGTGCAG	11000 fluorescence intensity (a.u.)
CTAAATTAATGGTCGCTTTGACTTTTTTTATGTAATGTTTCGGAGTCACCTAGTGCAG	14700 fluorescence intensity (a.u.)
TACTGTTGCTGCTAGTTCACCATTTGCGCATTTCCTCTTCCGGAGTCACCTAGTGCAG	11700 fluorescence intensity (a.u.)
ATCCATCCGAGCTCTCTCTCTCTCTCTGTCTTCTCTCTACCGGAGTCACCTAGTGCAG	10700 fluorescence intensity (a.u.)
GGAGTTCGTGGGGACGTTCATCCTCATCTTCTTCGCGACGCGGAGTCACCTAGTGCAG	9260 fluorescence intensity (a.u.)
CCTAAATGTTTGACTCCGTTGACTTTTTTAAACATGTCTGCGGAGTCACCTAGTGCAG	26100 fluorescence intensity (a.u.)
TTATGCGTGACTTGTCTTTTTAATTTTTTAATAATTTTTTCGGAGTCACCTAGTGCAG	9370 fluorescence intensity (a.u.)
TTCTTTTCGGTTGATTGTTTTTCTTTGTATTTCAGTGTTGCGGAGTCACCTAGTGCAG	9180 fluorescence intensity (a.u.)
CTCTTGCTGTTTCCTTTGCTCTGTTTCCTCTGCCTGCGCCCGGAGTCACCTAGTGCAG	8760 fluorescence intensity (a.u.)
TATCTAATAATTGGATGGTTACAACCAAATACTTCTACATCGGAGTCACCTAGTGCAG	9870 fluorescence intensity (a.u.)
GGTGATCTTTGTATTCTTTTTCTGCAGCGAACATATAGCTCGGAGTCACCTAGTGCAG	16300 fluorescence intensity (a.u.)
TCTGTGTTGGCGAGAGTTGGTGTCTGGAATTGGGCTTGGTCGGAGTCACCTAGTGCAG	9200 fluorescence intensity (a.u.)
AGGCGGCGGGGTGGCGGTGGTGGTGGTGGTGGTGGTGATGCGGAGTCACCTAGTGCAG	19000 fluorescence intensity (a.u.)

Sequence	binding signal
CTCGAACCACTGACCATCCCGTCCACACTGCACCGCGCTACGGAGTCACCTAGTGCAG	8260 fluorescence intensity (a.u.)
CCGCGGGTGGGGAGATTTGACCGGCGTTGACTCCGGGATGCGGAGTCACCTAGTGCAG	14300 fluorescence intensity (a.u.)
TGGCGGATTGATCTGGAGGTGGGCTTGTTGGGGTTGCTGTCGGAGTCACCTAGTGCAG	18200 fluorescence intensity (a.u.)
TATTTTCCGTGTGTACCGTTCCGGTTATCAATACCAGCGCCGGAGTCACCTAGTGCAG	8380 fluorescence intensity (a.u.)
GTCTCATGTCACACTCACGTAGCTATATTTTTTATATTATCGGAGTCACCTAGTGCAG	9120 fluorescence intensity (a.u.)
CGATTGCCATTGTTCGTGTGTTTTTTCTTGTCTCTTTCCGCGGAGTCACCTAGTGCAG	11000 fluorescence intensity (a.u.)
CTTGGGGAAGGCGGCGGGTGTCGGGGAGGGCGAGGGTATCCGGAGTCACCTAGTGCAG	18000 fluorescence intensity (a.u.)
TCTTCGGTTTACTTATGTCCTGGCTGGTTGGGAGGGGACACGGAGTCACCTAGTGCAG	19100 fluorescence intensity (a.u.)
GGAGGGGTTGGAAAAATTCGGTGTTCGTGGCCGCCTTCACCGGAGTCACCTAGTGCAG	13400 fluorescence intensity (a.u.)
CGTTCCACCGCCGCGCCTCTTCCCCGCCCCGATCGGCTGCCGGAGTCACCTAGTGCAG	8810 fluorescence intensity (a.u.)
AAAATTTTTCTATTCAATTCTTTTCGTTTTTGGACCTCTCCGGAGTCACCTAGTGCAG	8660 fluorescence intensity (a.u.)
TCCGTTTTGCCGTTGGGCTAGCTTAGCTTGTTTTTTTTTTCGGAGTCACCTAGTGCAG	12000 fluorescence intensity (a.u.)
AGCACCTACGGCGGCGTCTTCTCCTACTGCCTACCGCCGACGGAGTCACCTAGTGCAG	9000 fluorescence intensity (a.u.)
GTGGGGTCGGGTACTCGCGTGGGCCCACCTGGCCGGTCAACGGAGTCACCTAGTGCAG	10200 fluorescence intensity (a.u.)
ATCACTTTATGCGCACTTTTCTTTGACGCCTTCCACAATTCGGAGTCACCTAGTGCAG	9560 fluorescence intensity (a.u.)
ACTAGGGTTCTCTTCTCACTCCATCGCTAGCGGCGGCTCACGGAGTCACCTAGTGCAG	8340 fluorescence intensity (a.u.)
CTCCACTGCTCTGATGCTCTCTCTCTCTCTCTCTTCACGCCGGAGTCACCTAGTGCAG	10800 fluorescence intensity (a.u.)
TTCTCCACCGCCGCCACCACCACCTCGCCTGGCCGGCCTCCGGAGTCACCTAGTGCAG	18000 fluorescence intensity (a.u.)
GCGGGAGGAGAGCGGCGGGCGGCGGGCGGCGGCGGCTGTGCGGAGTCACCTAGTGCAG	9520 fluorescence intensity (a.u.)
ATAAGATATTTTTGACTTTGGTCAAAGTCAAATTGTTTCACGGAGTCACCTAGTGCAG	15300 fluorescence intensity (a.u.)
GGCAACCACCTCAATTATTATTCCATTCCCTACCACCACTCGGAGTCACCTAGTGCAG	9980 fluorescence intensity (a.u.)
